This is an account of results in PubChem BioAssay AID624255 (Broad Institute, 2012).

Several values for one entry are separate records, joined by “and”; a condition that tells them apart may be missing. Equal entries are not always repeated. The campaign covered roughly 77,000 compounds. About 4,600 (6%) were called active. Inconclusive results (about 1%) are left out. What follows is part of a selection rich in actives, with near analogues and random picks from the rest. Unmarked numbers belong to inactive results.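 How the source made its calls: active means mean inhibition above about 93%, with at least 55% of replicates each passing it (limit read from the data, passing the limit was not always enough); inconclusive means only one of those two conditions holds; inactive means neither condition holds.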

This experiment in a line: growth inhibition of T. cruzi in host fibroblasts – cell-based, beta-gal Tulahuen parasites, NIH3T3 host, luminescence, primary screen (AID 624255). Particulars: T. cruzi beta-gal in NIH3T3, GalScreen luminescence, 90 h; at 8.34 µM; hits give high values.
As to `O=C(C[C@H]1CC[C@@H]2[C@H](COC[C@@H](O)CN2C(=O)Nc2cccc(F)c2)O1)NCc1ccccc1F`, the inhibition (in general, the relative decrease from the control value, in per cent) is -36.9%.
Under `COc1cccc(-c2ccc([C@H]3[C@H](CO)N4CCCCN(S(=O)(=O)c5cccs5)C[C@@H]34)cc2)c1` stands 91.7%; under `CC(C)C#Cc1ccc2c(c1)O[C@H](CN(C)Cc1ccccc1)[C@H](C)CN([C@@H](C)CO)S2(=O)=O`, 111% (active).
Under `CO[C@@H]1CN(C)C(=O)c2cc(NC(=O)C3CCCCC3)ccc2OC[C@@H](C)N(C(=O)Nc2ccc(C(F)(F)F)cc2)C[C@H]1C` stands 15.6%; under `COc1cccc(NC(=O)N(C)C[C@H]2OCc3ccccc3-c3ccccc3C(=O)N([C@H](C)CO)C[C@@H]2C)c1`, -8.4%.
Under `C[C@@H]1CCCCO[C@@H](CN(C)S(=O)(=O)c2ccc(F)cc2)[C@@H](C)CN([C@@H](C)CO)C(=O)c2cc(NC(=O)Nc3ccc4c(c3)OCO4)ccc2O1` stands 23.6%; under `COc1ccccc1S(=O)(=O)Nc1ccc2c(c1)C(=O)N(C)C[C@H](OC)[C@H](C)CN[C@H](C)CO2`, 9.95%.
For the compound `Cc1cc(C(=O)Nc2ccc3c(c2)C(=O)N(C)[C@@H]2CC[C@H](CC(=O)NC4CCCC4)O[C@@H]2CO3)no1`, the inhibition was -62.2%.
Next, `CC(=O)N1[C@H](CO)[C@@H](c2ccc(-c3ccccc3)cc2)[C@H]1CNC(=O)C1CC1`: -18%; `Cc1cccc(S(=O)(=O)N2CC[C@@H]3[C@H]2c2cc(C#Cc4ccc(F)cc4)ccc2N[C@@H]3CO)c1`: 12.4%; `CO[C@@H]1CN(C)C(=O)c2cc(NC(=O)NC(C)C)ccc2OC[C@@H](C)N(CC2CC2)C[C@@H]1C`: -28.4%.
For `O=C(Nc1ccccc1F)N1C[C@@H]2[C@H](c3ccccc31)[C@@H](CO)N2C(=O)Nc1ccccc1`, the inhibition was 8.53%.
Next, `O=C(C[C@@H]1CC[C@H]2[C@@H](COC[C@H](O)CN2S(=O)(=O)c2ccc(F)cc2)O1)N[C@H]1CCN(Cc2ccccc2)C1`: 67.7%; `CS(=O)(=O)N1CCCCN2[C@H](CO)[C@H](c3ccc(-c4cccc(C#N)c4)cc3)[C@H]2C1`: 74.2%.
Next, `Cc1ccc(S(=O)(=O)N[C@@H]2CC[C@H](CCNC(=O)C3CCOCC3)O[C@@H]2CO)cc1`: 2.56%.
Next, `COc1ccc(S(=O)(=O)N2CCCCN3[C@H](C2)[C@H](c2ccc(C#CCC(C)C)cc2)[C@@H]3CO)cc1`: 103% (active).
Turning to `C[C@@H]1CN([C@H](C)CO)S(=O)(=O)c2ccc(/C=C/c3ccccc3)cc2O[C@@H]1CN(C)Cc1ccccc1`, the inhibition was 81.9%.
Regarding `O=C(C1CCC1)N1CCCCN2[C@H](CO)[C@H](c3ccc(-c4cccc(F)c4)cc3)[C@H]2C1`, the inhibition is 94.1%.
As for `COc1cccc(S(=O)(=O)Nc2ccc3c(c2)[C@H]2C[C@H](CC(=O)NCc4ccc(Cl)cc4)O[C@H](CO)[C@H]2O3)c1`, the inhibition is 159% (active).
Under `Cc1noc(C)c1S(=O)(=O)Nc1ccc2c(c1)C(=O)N([C@H](C)CO)C[C@@H](C)[C@@H](CN(C)C(=O)C1CCCCC1)OCCCC[C@@H](C)O2` stands 48.7%; under `C[C@H](CO)N1C[C@H](C)[C@H](CN(C)C(=O)Nc2ccc(F)cc2)Oc2ncc(-c3cc4ccccc4o3)cc2C1=O`, 119% (active); under `O=C(C[C@@H]1C[C@@H]2c3cc(NC(=O)NC4CCCC4)ccc3O[C@@H]2[C@@H](CO)O1)NCc1ccccc1`, 52.2%.
Under `CN1c2ccc(-c3ccccc3)cc2[C@@H]2[C@@H](CCN2C(=O)c2ccccc2)[C@H]1CO` stands 62.4%; under `C[C@H](NC(=O)C[C@H]1CC[C@H]2[C@@H](COC[C@H](O)CN2C(=O)Nc2cc(Cl)cc(Cl)c2)O1)c1ccccc1`, 20.2%; under `O=C(C[C@H]1CC[C@H]2[C@@H](COC[C@@H](O)CN2S(=O)(=O)c2cccc(Cl)c2)O1)NC1CCCC1`, -59.2%.
Next, `C[C@@H]1CN([C@H](C)CO)C(=O)c2cc(NC(=O)Nc3ccc4c(c3)OCO4)ccc2O[C@H]1CN(C)Cc1ccc(-c2ccccc2)cc1`: 70.1%; `O=C(C[C@@H]1C[C@H]2c3cc(NC(=O)C4CCOCC4)ccc3O[C@H]2[C@H](CO)O1)NCc1ccc2c(c1)OCO2`: 40.2%.
Take `C[C@@H]1CN([C@@H](C)CO)C(=O)c2cc(NC(=O)Nc3ccc4c(c3)OCO4)ccc2O[C@@H](C)CCCCO[C@H]1CN(C)C(=O)Nc1ccc(C(F)(F)F)cc1`: the inhibition was 105% (active).
Under `C/C=C/c1ccc([C@H]2[C@@H](CO)N(C(=O)Cc3ccncc3)[C@@H]2CNC(C)=O)cc1` stands 13.1%; under `O=C(Nc1ccccc1)[C@@H]1[C@@H](CO)[C@@H]2Cn3c(cccc3=O)[C@@H]2N1C(=O)C1CC1`, 90.7%; under `CCCNC(=O)N(C)C[C@H]1Oc2ncc(C#CC(C)C)cc2C(=O)N([C@@H](C)CO)C[C@@H]1C`, 53.3%.
On to `CN1[C@@H]2c3ccc(C4=CCCCC4)c(=O)n3C[C@H]1[C@H](CO)[C@H]2C(=O)NCc1ccc(F)cc1`, for which the inhibition is 66.5%.
Next, `CO[C@@H]1CN(C)C(=O)c2ccc(NC(=O)c3ccc(F)cc3)cc2OC[C@H](C)N(C(=O)c2ccc(F)cc2)C[C@@H]1C`: 33.4%; `Cc1noc(C)c1NC(=O)N(C)C[C@@H]1OCCCC[C@H](C)Oc2ccc(NC(=O)NC3CCCCC3)cc2C(=O)N([C@H](C)CO)C[C@@H]1C`: 22.8%.
For `O=C(NCc1ccccn1)[C@@H]1[C@@H](CO)[C@@H]2Cn3c(ccc(/C=C/c4ccccc4)c3=O)[C@H]1N2CC1CC1`, the inhibition was 110% (active).
As for `C[C@H](CO)N1C[C@H](C)[C@H](CN(C)Cc2ccccc2)Oc2ncc(-c3ccccc3)cc2C1=O`, the inhibition was 23.4% and 14.8%.
Next, `C[C@H](CO)N1C[C@H](C)[C@H](CN(C)S(=O)(=O)c2ccc(F)cc2)Oc2ncc(-c3ccc(F)cc3)cc2C1=O`: 22.6%.
Next, `C[C@@H]1CN([C@H](C)CO)C(=O)c2cc(-c3ccccc3)cnc2O[C@H]1CN(C)C(=O)Nc1ccccc1`: -81.2%; `CN1[C@H](C(=O)N2CCc3ccccc3C2)[C@@H](CO)[C@@H]2Cn3c(ccc(-c4cncnc4)c3=O)[C@@H]21`: 79.8%; `O=C(C[C@H]1CC[C@@H]2[C@H](COC[C@H](O)CN2Cc2ccc(Oc3ccccc3)cc2)O1)N1CCN(c2ccccc2)CC1`: 117% (active).
Under `C[C@H](CO)N1C[C@H](C)[C@@H](CN(C)C(=O)C2CC2)Oc2ncc(-c3cccc(C#N)c3)cc2C1=O` stands 68.3%; under `CN1C(=O)c2cc(NS(C)(=O)=O)ccc2OC[C@H]2O[C@H](CC(=O)NCc3ccccc3)CC[C@H]21`, -19.6%; under `O=C(Nc1ccccc1)N1CCCCN2[C@H](CO)[C@@H](c3ccc(C#Cc4ccccn4)cc3)[C@H]2C1`, 108% (active).
In the case of `CCCN(C)C[C@@H]1Oc2cc(C#CCc3ccccc3)ccc2S(=O)(=O)N([C@H](C)CO)C[C@@H]1C`, the inhibition is 80.1%.
Consider `C[C@@H]1CCCCO[C@H](CN(C)C(=O)c2ccccc2)[C@H](C)CN([C@H](C)CO)C(=O)c2cc(N(C)C)ccc2O1`, for which the inhibition was 91.3%.
Under `CCNC(=O)C[C@@H]1CC[C@H]2[C@@H](COc3ccc(NC(=O)c4ccccc4Cl)cc3C(=O)N2C)O1` stands 1.97%; under `C[C@H]1CN([C@@H](C)CO)S(=O)(=O)c2ccc(C#CCN(C)C)cc2O[C@H]1CN(C)C(=O)CN(C)C`, -25.5%; under `O=C(NC[C@@H]1[C@H](c2ccccc2)[C@H](CO)N1CC1CCCC1)c1cccnc1`, 15.8%.
Under `Cc1ccc(S(=O)(=O)N(C)C[C@@H]2OCc3ccccc3-c3c(n(C)c4ccccc34)C(=O)N([C@@H](C)CO)C[C@@H]2C)cc1` stands 60.7%; under `Cc1ccccc1S(=O)(=O)N1[C@H](C#N)[C@H](c2ccccc2)[C@H]1CO`, -43.9%.
Next, `CNC[C@H]1OCCCC[C@@H](C)Oc2ccc(NS(C)(=O)=O)cc2C(=O)N([C@@H](C)CO)C[C@H]1C`: 61.9%; `Cc1ccc(S(=O)(=O)N(C)C[C@@H]2Oc3ncc(-c4cc5ccccc5o4)cc3C(=O)N([C@H](C)CO)C[C@@H]2C)cc1`: 117% (active); `COc1ccc(S(=O)(=O)Nc2ccc3c(c2)C(=O)N([C@@H](C)CO)C[C@H](C)[C@@H](CN(C)Cc2ccc(C(F)(F)F)cc2)O3)cc1`: 105% (active).
Turning to `COc1ccc(-c2ccc([C@H]3[C@H]4CN(C(=O)c5ccc6c(c5)OCO6)CCCCN4[C@H]3CO)cc2)cc1`, the inhibition was 117% (active).
Under `COc1ccc(CN(C)C[C@@H]2OCCCC[C@H](C)Oc3ccc(NS(=O)(=O)c4cccs4)cc3C(=O)N([C@H](C)CO)C[C@@H]2C)cc1` stands 44.9%; under `COc1ccc(S(=O)(=O)N(C)C[C@H]2Oc3ccc(NC(=O)Nc4ccccc4)cc3CC(=O)N([C@H](C)CO)C[C@@H]2C)cc1`, -16.8%; under `C[C@@H]1CCCCO[C@@H](CN(C)C(=O)Nc2cccc3ccccc23)[C@@H](C)CN([C@H](C)CO)C(=O)c2cc(NS(C)(=O)=O)ccc2O1`, -3.68%.
